Among the data in PubChem BioAssay (NCATS) are Potency values, retold here.

Structures are written as SMILES. Where “and” joins values, the source holds several entries; their conditions need not be identical. Equal entries are not always repeated. Inconclusive results are not listed. Where a call stands in place of a potency, no number is given. Calls of active or inactive are those of the source. Calls come from the whole dose curve; as a rule, active = well fitted cell-killing curve with a large enough effect; inconclusive = small, poorly fitted or top-dose-only effect; inactive = no such curve, though single readings can be large or run the other way.
Potency is the fitted concentration of half-maximal effect.

This assay can be described thus: qHTS of pediatric cancer cell lines to identify multiple opportunities for drug repurposing: Confirmatory screen for Rh41 cells (AID 1347123).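 Note: 48 h compound exposure; nearly all actives have a fitted effect of over 60% in size.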 To be noted: Rh41 rhabdomyosarcoma cells, viability/cytotoxicity qHTS; series mostly up to 45.9 µM. From the text:
Drug repurposing or repositioning has been offered as a strategy for drug development in oncology programs. This approach has special potential for childhood cancers and other rare or orphan diseases, where the expected return on new drug development has been a disincentive to pharmaceuticals.
In this project we exploit the poly-pharmacology of drugs to discover new indications via phenotypic screening of a panel of 19 well-characterized cell lines derived from solid tumors seen in children and adolescents. The goal is to identify approved drugs with previously unrecognized anticancer properties that has the potential to reveal new mechanisms and biological processes involved in carcinogenesis or drug resistance. We employed a titration-based paradigm (quantitative high-throughput screening or qHTS), where all compounds were tested at multiple concentrations for their effect on cell viability. Concentration-response curves (CRCs) were derived directly from the primary screen, and both potency and efficacy values were used to identify compounds with robust bioactivity profiles. We screened the NIH Chemical Genomics Center (NCGC) Pharmaceutical Collection (NPC) and Mechanism Interrogation Plate (MIPE) small molecule collections of approved and investigational compounds against these cell lines; and measured metabolically active cells after 48 hours of compound treatment as a proxy for cell viability.
Assay Submitter: Nathalia J. Martinez, National Center for Advancing Translational Sciences, National Institutes of Health, Rockville, MD, USA; email: natalia.martinez@nih.gov
[1] Shen, M et al. Quantitative high-throughput phenotypic screening of pediatric cancer cell lines identifies multiple opportunities for drug repurposing. Oncotarget 2017 Dec 19;9(4):4758-4772. PMID 29435139.
The cells were obtained from University of North Carolina (UNC), Pediatric Preclinical Testing Program (PPT), and Coriell Institute (CI).
qHTS cell viability assay:
Cells were assayed in growth media at a density of 500-1,000 cells/well. Five microliters of cells were dispensed into 1,536-well, white, solid-bottom, TC-treated plates (Greiner Bio One) using a multidrop dispenser and incubated at 37 degrees C, 5% CO2, under a humidified atmosphere for 5 hours. Twenty-three nanoliters of compounds and controls (neutral control DMSO or positive control bortezomib at final concentration of 2.3 µM) were subsequently transferred by Kalypsys pintool. For primary screens, the MIPE collection was tested at 11-point dilutions (final concentrations range from 0.78 nM to 46 µM) and the NPC collection at 8-point dilutions (final concentrations range from 0.59 nM to 46 µM). Compounds tested in follow-up screens were assayed at 11-point dilutions. Cells were incubated for 48 hours, followed by addition of 3 µL of CellTiter-Glo (Promega). After a 15 min incubation at room temperature, samples were analyzed for luminescence intensity using a ViewLux High-throughput CCD imager equipped with clear filters.
For orientation: Quantitative high-throughput screening tests each substance at several concentrations.
As for `O=S(=O)(O)CCS`, the Potency entry was “inactive”. Then `CCc1c2c(nc3ccc(OC(=O)N4CCC(N5CCCCC5)CC4)cc13)-c1cc3c(c(=O)n1C2)COC(=O)[C@]3(O)CC`, with 4.14 µM (active); and `CC(=O)[C@H]1CC[C@H]2[C@@H]3CCC4=CC(=O)CC[C@]4(C)[C@H]3CC[C@]12C`, with 18.5 µM (active). In the case of `Nc1[nH]c(=O)ncc1F` it was “inactive”. Consider `COc1cc2c(Nc3ccc(Br)cc3F)ncnc2cc1OCC1CCN(C)CC1`, for which the Potency was 16.5 µM (active). Take `CCC(=O)O[C@]1(C(=O)CCl)[C@@H](C)C[C@H]2[C@@H]3CCC4=CC(=O)C=C[C@]4(C)[C@@]3(F)[C@@H](O)C[C@@]21C`: the Potency was 26.1 µM (active). Turning to `O=NN(CCCl)C(=O)NC1CCCCC1`, the Potency result was “inactive”. Consider `Nc1nc(N)c2nc(CNc3ccc(C(=O)NC(CCC(=O)O)C(=O)O)cc3)cnc2n1` (stereo not drawn), for which the Potency entry was “inactive”. Consider `CC1CC2C3CCC4=CC(=O)C=C[C@]4(C)[C@@]3(F)[C@@H](O)C[C@]2(C)[C@@]1(O)C(=O)CO` (stereo partly drawn), for which the Potency result was “inactive”. Take `CO[C@@]12[C@H](COC(N)=O)C3=C(C(=O)C(C)=C(N)C3=O)N1C[C@@H]1N[C@@H]12`: the Potency is 7.37 µM (active).

In the case of `Cn1nnc2c(C(N)=O)ncn2c1=O`, the Potency entry is “inactive”. With `COc1nc(N)nc2c1ncn2[C@@H]1O[C@H](CO)[C@@H](O)[C@@H]1O`, the Potency was 16.5 µM (active).

With `COc1ccc(C(=O)CC(=O)c2ccc(C(C)(C)C)cc2)cc1`, the Potency entry was “inactive”. In the case of `CN(C)c1ccc(C(=C2C=CC(=[N+](C)C)C=C2)c2ccc(N(C)C)cc2)cc1` it was 0.522 µM (active); in that of `C[C@@H](CN1CC(=O)NC(=O)C1)N1CC(=O)NC(=O)C1`, “inactive”. On to `CN1CCCC(n2nc(Cc3ccc(Cl)cc3)c3ccccc3c2=O)CC1` (stereo not drawn), for which the Potency is 8.27 µM (active). For `CNNCc1ccc(C(=O)NC(C)C)cc1`, the Potency entry is “inactive”. Turning to `CS(=O)(=O)c1ccc([C@@H](O)[C@@H](CO)NC(=O)C(Cl)Cl)cc1`, the Potency result was “inactive”. With `CC(C(=O)O)c1ccc2c(c1)CC(=O)c1ccccc1S2` (stereo not drawn), the Potency entry is “inactive”. With `COc1ccc(-c2ccc3cc(C(=O)O)ccc3c2)cc1C12CC3CC(CC(C3)C1)C2`, the Potency entry was “inactive”. In the case of `CCOC(=O)[C@H](CCc1ccccc1)N[C@H]1CS[C@H](c2cccs2)CN(CC(=O)O)C1=O` it was “inactive”; in that of `CCC(=O)O[C@]1(C(=O)SCF)[C@H](C)C[C@H]2[C@@H]3C[C@H](F)C4=CC(=O)C=C[C@]4(C)[C@@]3(F)[C@@H](O)C[C@@]21C`, “inactive”; in that of `CC(C)(C)C(=O)OCOP(=O)(COCCn1cnc2c(N)ncnc21)OCOC(=O)C(C)(C)C`, 20.8 µM (active). Consider `CNS(=O)(=O)CCc1ccc2[nH]cc(C3CCN(C)CC3)c2c1`, for which the Potency entry is “inactive”. For `C[C@@H]1C[C@H]2[C@@H]3CCC4=CC(=O)C=C[C@]4(C)[C@@]3(Cl)[C@@H](O)C[C@]2(C)[C@@]1(OC(=O)c1ccco1)C(=O)CCl`, the Potency is 1.04 µM (active).

Take `Oc1c(Cl)cc(Cl)c2cccnc12`: the Potency is 14.7 µM (active). As for `CC(C)NCC(O)c1ccc(NS(C)(=O)=O)cc1` (stereo not drawn), the Potency result was “inactive”.

Regarding `COc1cc2nc(N3CCCN(C)CC3)nc(NC3CCN(Cc4ccccc4)CC3)c2cc1OC`, the Potency was 0.261 µM (active).

`CC(C)(C#N)c1cc(Cn2cncn2)cc(C(C)(C)C#N)c1`: the Potency entry was “inactive”. As to `COC(=O)Nc1nc2ccc(Sc3ccccc3)cc2[nH]1`, the Potency was 1.17 µM (active). As for `Nc1nc(=S)c2[nH]cnc2[nH]1`, the Potency was 14.7 µM (active) and 13.1 µM (active). Take `COC(=O)Nc1nc2ccc(S(=O)c3ccccc3)cc2[nH]1` (stereo not drawn): the Potency was 1.04 µM (active).

As to `NC(=O)c1cccnc1`, the Potency entry is “inactive”.
